Screening data as filed in PubChem.
Most compounds without a hit are left out; they make up all but 19% or so of the library.
TDP1 block – blocks human tyrosyl-DNA phosphodiesterase 1 | Q9NUW8 | recombinant TDP1, AlphaScreen DNA substrate cleavage | Potency, µM (series often up to 130 µM), for the others: top-dose activity change, negative = inhibition, hits mostly inhibitors | actives 0.28% (n = 350,000) | AID 485290; note: nearly all actives have a fitted effect of over 40% in size
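Steps: enzyme plus compound, 15 min RT; add biotin/phosphotyrosine-FITC oligonucleotide (15 nM final), react 5 min; add donor/acceptor beads (10 ug/ml final), 10 min; read AlphaScreen. Tdp1 at 1 nM final.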
RORgamma inh – ROR gamma (mouse) transcription inhibition | P51450 | Drosophila S2 Gal4-RORgamma UAS-luciferase reporter, 20 h | Potency, µM (top dose mostly 53.6 µM), for the others: at the top dose activity change, negative = inhibition, usual class: inhibitors | actives 5.4% (n = 310,000) | AID 2551; note: nearly all actives have a fitted effect of over 60% in size
Target sequence (P51450 whole entry, looked up, the tested form may be a part): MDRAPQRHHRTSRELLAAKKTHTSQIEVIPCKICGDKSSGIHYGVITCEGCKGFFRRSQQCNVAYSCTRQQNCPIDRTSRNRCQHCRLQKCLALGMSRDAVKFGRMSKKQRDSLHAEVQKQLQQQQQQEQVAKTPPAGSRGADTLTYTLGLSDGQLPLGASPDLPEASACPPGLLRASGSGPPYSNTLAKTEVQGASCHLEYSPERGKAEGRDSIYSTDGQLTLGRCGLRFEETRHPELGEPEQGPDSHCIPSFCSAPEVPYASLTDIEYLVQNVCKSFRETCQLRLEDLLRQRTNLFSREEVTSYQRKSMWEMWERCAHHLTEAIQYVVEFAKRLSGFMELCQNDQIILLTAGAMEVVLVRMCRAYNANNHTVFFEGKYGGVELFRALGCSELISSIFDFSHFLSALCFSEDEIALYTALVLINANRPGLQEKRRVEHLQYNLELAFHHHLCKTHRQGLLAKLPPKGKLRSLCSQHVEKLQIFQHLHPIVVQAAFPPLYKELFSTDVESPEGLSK
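A Gal4/UAS one-hybrid system in insect cells: metallothionein-promoter Gal4–ROR gamma fusion plus Photinus luciferase reporter. Copper sulfate 700 uM final, 20 hr ambient incubation, luminescent detection after 10 min with reagent.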
TDP1 cell noCPT – qHTS for Inhibitors of human tyrosyl-DNA phosphodiesterase 1 (TDP1): qHTS in cells in absence of CPT; actives 15% (n = 420,000); AID 686978, 2013; DT40 Tdp1-/- hTDP1 cells, no CPT, ATP luminescence, 48 h; Potency, µM (series often up to 46.2 µM), inactives show top-dose activity change, negative = growth inhibition, actives largely listed as inhibitors; note: nearly all actives have a fitted effect of over 55% in size
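Readout: luminescence from CellTiter-Glo after 30 min in the dark at RT. Cells: DT40 Tdp1-/- with stable hTDP1, 400/well. Exposure: compounds alone, ≥48 hr, 37 °C.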
DT40 TDP1 CPT – growth inhibition of DT40 Tdp1-/-;hTDP1 cells with camptothecin (screen for TDP1 inhibitors). chicken DT40 Tdp1-/-;hTDP1 cells + 20 nM CPT, ATP luminescence, 48 h. Potency, µM (top dose mostly 46.2 µM), without a hit: at the top dose activity change, negative = growth inhibition, usual class: inhibitors. actives 12% (n = 420,000); note: nearly all actives have a fitted effect of over 55% in size
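Chicken DT40 Tdp1-/- cells complemented with human TDP1, 400 cells/well, exposed to compounds plus 20 nM camptothecin for at least 48 h at 37 C; viability read as ATP content by CellTiter-Glo luminescence.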
Gal4-VP16 FLuc – Gal4-VP16 reporter inhibition counter-screen; Drosophila S2 Gal4-VP16 UAS-luciferase, luminescence, 20 h; actives 3.5% (n = 310,000); Potency, µM (titrated, usually from 53.6 µM), inactives show top-dose activity, negative = inhibition, actives largely listed as inhibitors; AID 2546;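 note: Gal4-VP16 expression switched on by copper sulfate through the metallothionein promoter; nearly all actives have a fitted effect of over 50% in size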
* hit, by the source's call; ? = inconclusive; . = not tested or not shown; [ ] = remark or other dose. Calls come from the whole dose curve; as a rule, active = well fitted curve in the direction sought with a large enough effect; inconclusive = small, poorly fitted or top-dose-only effect, or another doubt; inactive = no such curve, though single readings can be large; an effect the other way counts as inactive or inconclusive. % is set by controls: 0 for no effect and ±100 for the full control effect; potency is the fitted concentration of half-maximal effect.

SMILES	TDP1 block	RORgamma inh	TDP1 cell noCPT	DT40 TDP1 CPT	Gal4-VP16 FLuc
CCc1cccc(C)c1NC(=O)CSc1nnc(N)s1	-8%[12.3 µM]	.	-6%	-3%	.
CCn1ncc(S(=O)(=O)NCc2ccco2)c1C	?	-7%	10%	3%	-8%
O=C(NC(Cc1ccccc1)C(=O)O)/C(=C/c1ccc([N+](=O)[O-])cc1)NC(=O)c1ccccc1 (configuration not stated)	10%	-4%	-16%	4%	-10%
CN(C)CCCN(C(=O)CCOc1ccccc1)c1nc2ccc(F)cc2s1	-1%	10µM*	2.9µM*	2.9µM*	7.9µM*
Cc1cc(Cl)ccc1C1=CC(=O)C[C@H](c2ccc(F)cc2)C1	-8%	.	-27%	?	.
CC(Sc1nnc(-c2ccccc2)n1C)C(=O)NCc1ccco1 (configuration not stated)	.	.	-16%	-26%	.
CCCCn1c(CN2CCN(c3cccc(Cl)c3)CC2)nc2c1c(=O)n(C)c(=O)n2C	8%	5%	6.5µM*	7.3µM*	-11%
CCOc1ccccc1NC(=O)c1c(NC(=O)COc2ccc(Cl)cc2)sc2c1CCCCC2	-5%[12.3 µM]	.	-1%	-4%	.
COc1ccc(C(=O)Nc2ccccc2C(=O)N2CCOCC2)cc1Br	1%	0%	2%	-1%	-6%
Cc1ccc(NC(=O)CCC(=O)NNC(=O)c2cccc([N+](=O)[O-])c2)cc1C	4%	5%	-10%	0%	-6%
O=C(N1CCN(c2ccccc2)CC1)C12CC3CC(CC(C3)C1)C2	4%	12%	?	-18%	7%
CN(C)S(=O)(=O)c1cccc(-c2nn(-c3ccccc3)cc2/C=C(\C#N)c2nc3ccccc3[nH]2)c1	0%	25%	5.8µM*	5.2µM*	-9%
COC(=O)Cc1c(CSc2ccccc2)oc2ccc(O)c(CN(C)C)c12	.	13%	?	-8%	1%
CCN(CC)c1cc(C(F)(F)F)nc(-c2ccccn2)n1	1%	2.5µM*	?	?	11µM*
COCCNc1nc(NCc2ccccc2F)c2sccc2n1	.	.	18µM*	18µM*	.
COc1ccc2c(c1)c(CC(=O)OC(C)C(=O)N(C)C)c(C)n2C(=O)c1ccc(Cl)cc1 (configuration not stated)	.	16%	15µM*	21µM*	-6%
O=C(Nc1ccccc1)c1ccc(Cn2cc(C(F)(F)F)ccc2=O)cc1	0%	9%	-2%	-10%	-2%
CCC(c1nnc(SCC(=O)Nc2ccc(S(N)(=O)=O)cc2)n1Cc1ccccc1)N(C)C (configuration not stated)	-1%	0%	-26%	-21%	-14%
COc1ccc(O)c(-c2cc(-c3cccs3)[nH]n2)c1	11%	4µM*	?	15µM*	?
O=C1/C(=C/c2ccco2)SC(=S)N1C1CCS(=O)(=O)C1 (configuration not stated)	-5%	23%	16µM*	15µM*	-1%
O=C(CSc1ncnc2ccccc12)NCc1ccco1	?	-15%	-19%	-6%	5%
COc1ccc2[nH]c(=O)c(CN(CCc3ccccc3)Cc3nnnn3CC3CCCO3)cc2c1 (configuration not stated)	6%	-19%	29µM*	6.5µM*	2%
COc1cc(C#Cc2c(-c3cncn3C)n(C)c3ccc(-c4ccc5cc[nH]c5c4)cc23)cc(OC)c1	4%	.	?	18µM*	.
C[C@@H]1CN([C@H](C)CO)C(=O)c2cc(NC(=O)Nc3ccc(F)cc3)ccc2O[C@@H](C)CCCCO[C@H]1CN(C)Cc1ccc(C(=O)O)cc1	.	.	-34%	0%	.
C[N+](C)(CCCCCI)c1ccc(/C=C/c2nc3ccccc3s2)cc1	.	.	0.56µM*	1µM*	.
SMILES	TDP1 block	RORgamma inh	TDP1 cell noCPT	DT40 TDP1 CPT	Gal4-VP16 FLuc
FC(F)(F)c1cc(-c2ccc(Cl)cc2)nc(NCc2cccnc2)n1	3%	-38%	?	?	-11%
CCc1nc2ccc(C(=O)NCc3cccs3)cn2c1N(C)Cc1nccs1	.	.	21µM*	?	.
Cc1cc(C)c(NC(=O)c2ccccc2N(C)S(C)(=O)=O)c(C)c1	-5%	-1%	2%	2%	-10%
CNC(=S)N(CCc1c(C)[nH]c2ccc(C)cc12)Cc1cc(OC)c(OC)c(OC)c1	8%	?	15µM*	?	15%
CCN1CCCC1CNC(=O)c1cc2c(-c3ccc(Cl)cc3)nn(C)c2s1 (configuration not stated)	4%	-37%	18µM*	18µM*	-18%
Cc1ccc(C)c(Cn2c(C(C)NC(=O)c3ccccc3)nc3ccccc32)c1 (configuration not stated)	3%	.	21µM*	?	.
Cc1ccc(C)c(-n2cc(CNCCCn3cccn3)c(-c3ccccc3)n2)c1	-1%	10µM*	21µM*	23µM*	-7%
CCCCn1c(N)c(N(CCOC)C(=O)c2ccc(-c3ccc(Cl)cc3)o2)c(=O)[nH]c1=O	0%	.	-21%	?	.
CCc1cccc(CC)c1N(COC)C(=O)Cn1cnc2ccccc21	6%	10µM*	?	?	15%
Cc1oc(-c2ccc(Cl)cc2)nc1CS(=O)CC(=O)NCCCN1CCCC(C)C1 (configuration not stated)	2%	8%	?	?	-5%
Cc1ccc(-c2csc(N(CCCN3CCOCC3)C(=O)c3ccco3)n2)cc1	8%	-1%	21µM*	?	-13%
N#C/C(=C(/O)CSc1ccccn1)c1nc2ccccc2s1	9%	12%	?	15µM*	-8%
Cn1ccnc1C(O)c1ccco1 (configuration not stated)	2%	6%	3%	-6%	6%
COc1ccccc1-c1noc(-c2ccccc2C(=O)N2CCOCC2)n1	0%	0%	-23%	-16%	0%
COc1ccc(Cn2ccc3nc(C)c(C(=O)Nc4ccc(OC)c(OC)c4)cc3c2=O)cc1	-1%	.	2%	-3%	.
CCCSc1nc(N)c2c3c(sc2n1)CN(C)CC3	-1%	34%	23µM*	-26%	15%
CC(S(=O)(=O)c1ccccc1)S(=O)(=O)c1ccccc1	.	.	-6%	2%	.
O=C(COc1ccccc1Cl)Nc1ccccc1C(=O)N1CCCCC1	1%	19%	16µM*	?	0%
COCCNc1nc(NCc2cccc(Cl)c2)c2cnn(C)c2n1	6%	.	15µM*	?	.
O=C(Cn1c(=O)oc2ccccc21)N1CCCCC1	-4%	18%	-10%	-11%	-16%
COC(=O)N/N=C/c1cn(CCOc2cccc(OC)c2)c2ccccc12	.	24%	21µM*	?	0%
